Measured values as given in PubChem BioAssay (EPA / NIEHS).
Results filed as inconclusive are left out. The source made the active and inactive calls. How the source made its calls, unless noted: active means hit-call score of the fitted dose curve at least 0.9, where 1 is the maximum; inactive means score below 0.9.

Legend:
[1] = BSK_3C_uPAR: BioMAP Diversity Plus: 3C Assay for Urokinase-type plasminogen activator receptor (uPAR) Biomarker Activity (AID 2282998); details: BioMAP 3C HUVEC, uPAR biomarker ELISA; actives raise or lower the signal
Method in brief: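 Values derive from bidirectional curve fitting relative to DMSO, which served as baseline of activity. uPAR was measured by ELISA in human umbilical vein endothelial primary cultures 24 h after compound addition.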

[2] = BSK_3C_VCAM1: BioMAP Diversity Plus: 3C Assay for Vascular cell adhesion molecule 1 (VCAM1) Biomarker Activity (AID 2282999); details: BioMAP 3C HUVEC, VCAM1 ELISA, cytokine-stimulated; actives raise or lower the signal
Method in brief: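 Endothelial cells from human umbilical vein are treated with test chemical. At 24 h, VCAM-1 is measured by ELISA, and responses in either direction are fitted relative to DMSO.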

[3] = BSK_4H_Eotaxin3: BioMAP Diversity Plus: 4H Assay for Eotaxin 3 Biomarker Activity (AID 2283000); details: primary human endothelial cells (HUVEC); actives raise or lower the signal
Method in brief: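 HUVEC, 24 h post-dose, ELISA for Eotaxin-3/CCL26. Gain or loss of signal fitted bidirectionally vs DMSO baseline.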

[4] = target: human Peroxisome Proliferator-activated Receptor alpha (PPARa), PPARA (gene 5465) (UniProt Q07869); experiment: ATG_PPARa_TRANS: Attagene TRANS-FACTORIAL HepG2 Assay for human Peroxisome Proliferator-activated Receptor alpha (PPARa) (AID 2283001; active means hit-call score of the fitted dose curve at least 0.9, where 1 is the maximum)
Sequence of human Peroxisome Proliferator-activated Receptor alpha (PPARa), PPARA (gene 5465) (Q07869 whole entry, looked up, the tested form may be a part): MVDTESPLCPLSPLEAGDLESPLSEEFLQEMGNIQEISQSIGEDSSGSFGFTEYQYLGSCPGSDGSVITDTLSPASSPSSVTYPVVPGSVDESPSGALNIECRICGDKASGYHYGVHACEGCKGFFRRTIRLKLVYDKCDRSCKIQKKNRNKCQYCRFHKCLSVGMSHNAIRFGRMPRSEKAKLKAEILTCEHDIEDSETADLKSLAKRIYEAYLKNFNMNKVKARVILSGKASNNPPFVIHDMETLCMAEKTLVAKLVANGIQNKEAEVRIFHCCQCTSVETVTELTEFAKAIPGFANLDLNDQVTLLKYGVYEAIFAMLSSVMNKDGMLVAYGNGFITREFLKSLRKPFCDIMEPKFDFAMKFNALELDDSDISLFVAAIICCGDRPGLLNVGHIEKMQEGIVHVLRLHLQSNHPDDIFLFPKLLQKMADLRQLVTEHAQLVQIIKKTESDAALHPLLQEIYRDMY
Method in brief: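 Reporter transcripts from GAL4-UAS units in transfected HepG2 were quantified 24 h after dosing. Detection used reverse transcription, PCR, fluorescent primer extension and capillary electrophoresis, with DMSO as baseline.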

[5] = read-out: Intercellular Adhesion Molecule 1 (ICAM1), ICAM1 (gene 3383); experiment: BSK_3C_ICAM1: BioMAP Diversity Plus: 3C Assay for Intercellular Adhesion Molecule 1 (ICAM1) Biomarker Activity (AID 2283003); details: primary human endothelial cells (HUVEC); actives raise or lower the signal
Method in brief: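 Primary human umbilical vein endothelial cells in the BioMAP 3C system were exposed to chemicals for 24 h, then ICAM-1 was quantified by ELISA. Activity was fitted bidirectionally against the DMSO negative control baseline.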

[6] = BSK_3C_Proliferation: Cell Proliferation Assessment in the BioMAP Diversity Plus: 3C Assay (AID 2283006); details: primary human endothelial cells (HUVEC);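 on AC50: potency may reflect either rise or fall in cell number versus DMSO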
Method in brief: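 Human umbilical vein endothelial cells were grown sub-confluent and exposed to chemical for 48 h, then fixed with 10% TCA and stained with 0.1% sulforhodamine B; absorbance at 560 nm gave relative cell number, fitted bidirectionally against DMSO baseline.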

[7] = target: Peroxisome proliferator-activated receptor gamma (Homo sapiens) (UniProt P37231); experiment: ATG_PPARg_TRANS: Attagene TRANS-FACTORIAL HepG2 Assay for human Peroxisome Proliferator-activated Receptor-gamma (PPARg) (AID 2283007; active means hit-call score of the fitted dose curve at least 0.9, where 1 is the maximum)
Sequence of Peroxisome proliferator-activated receptor gamma (Homo sapiens) (P37231 whole entry, looked up, the tested form may be a part): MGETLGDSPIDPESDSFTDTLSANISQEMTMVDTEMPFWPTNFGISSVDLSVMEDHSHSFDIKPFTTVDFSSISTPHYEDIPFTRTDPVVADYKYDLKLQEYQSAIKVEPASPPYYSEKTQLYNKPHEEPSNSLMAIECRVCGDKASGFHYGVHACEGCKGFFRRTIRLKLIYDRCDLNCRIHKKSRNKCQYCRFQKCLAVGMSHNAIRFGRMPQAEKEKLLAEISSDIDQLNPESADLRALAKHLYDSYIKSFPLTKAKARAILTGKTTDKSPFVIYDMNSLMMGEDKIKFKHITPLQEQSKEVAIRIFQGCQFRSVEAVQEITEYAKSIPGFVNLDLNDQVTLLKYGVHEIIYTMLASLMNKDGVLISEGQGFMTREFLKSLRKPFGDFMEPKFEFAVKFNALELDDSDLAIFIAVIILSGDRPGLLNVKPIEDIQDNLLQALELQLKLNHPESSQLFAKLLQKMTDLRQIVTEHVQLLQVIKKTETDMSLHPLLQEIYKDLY
Method in brief: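 HepG2 cells transiently transfected with multiplexed GAL4-UAS reporter units and exogenous chimeric NR-Gal4 proteins; reporter mRNA quantified after 24 h compound exposure by RT-PCR, fluorescent labelling, HpaI digestion and capillary electrophoresis; gain-of-signal fitted versus DMSO baseline.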

[8] = target: Nuclear receptor subfamily 1 group I member 2 (Homo sapiens) (UniProt O75469); experiment: ATG_PXR_TRANS: Attagene TRANS-FACTORIAL HepG2 Assay for human Pregnane X Receptor (PXR) (AID 2283008; active means hit-call score of the fitted dose curve at least 0.9, where 1 is the maximum)
Sequence of Nuclear receptor subfamily 1 group I member 2 (Homo sapiens) (O75469 whole entry, looked up, the tested form may be a part): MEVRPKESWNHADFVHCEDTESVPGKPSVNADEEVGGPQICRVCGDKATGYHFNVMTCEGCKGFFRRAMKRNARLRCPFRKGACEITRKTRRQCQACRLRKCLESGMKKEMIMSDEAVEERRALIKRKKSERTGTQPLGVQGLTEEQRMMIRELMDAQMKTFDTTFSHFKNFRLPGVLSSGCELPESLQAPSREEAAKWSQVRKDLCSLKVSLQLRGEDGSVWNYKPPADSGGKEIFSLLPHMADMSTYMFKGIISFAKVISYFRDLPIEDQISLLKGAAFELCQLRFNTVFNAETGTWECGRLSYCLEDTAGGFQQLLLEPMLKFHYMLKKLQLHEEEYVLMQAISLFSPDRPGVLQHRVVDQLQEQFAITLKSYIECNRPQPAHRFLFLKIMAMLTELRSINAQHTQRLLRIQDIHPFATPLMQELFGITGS
Method in brief: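 HepG2 cells transiently transfected with multiple reporter units, here a PXR-GAL4 chimera driving a GAL4-UAS reporter; 24 h compound exposure. Reporter mRNA measured by RT-PCR, FAM labelling and capillary electrophoresis; gain of signal fitted against DMSO baseline.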

[9] = target: human Retinoic Acid Receptor gamma (RARg), RARG (gene 5916) (UniProt P13631); experiment: ATG_RARg_TRANS: Attagene TRANS-FACTORIAL HepG2 Assay for human Retinoic Acid Receptor gamma (RARg) (AID 2283009; active means hit-call score of the fitted dose curve at least 0.9, where 1 is the maximum)
Sequence of human Retinoic Acid Receptor gamma (RARg), RARG (gene 5916) (P13631 whole entry, looked up, the tested form may be a part): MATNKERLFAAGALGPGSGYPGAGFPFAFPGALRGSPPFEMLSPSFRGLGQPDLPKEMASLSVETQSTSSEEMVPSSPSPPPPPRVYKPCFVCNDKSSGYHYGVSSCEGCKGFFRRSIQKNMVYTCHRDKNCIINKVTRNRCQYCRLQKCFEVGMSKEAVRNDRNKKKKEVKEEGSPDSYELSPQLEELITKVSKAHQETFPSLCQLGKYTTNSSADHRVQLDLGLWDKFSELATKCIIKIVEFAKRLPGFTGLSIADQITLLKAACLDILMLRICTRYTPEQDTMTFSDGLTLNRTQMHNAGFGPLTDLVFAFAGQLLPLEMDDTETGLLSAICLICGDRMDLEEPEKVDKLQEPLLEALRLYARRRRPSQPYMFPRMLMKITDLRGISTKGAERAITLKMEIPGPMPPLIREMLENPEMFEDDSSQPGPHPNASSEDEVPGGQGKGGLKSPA
Method in brief: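 HepG2 cells transiently transfected with multiplexed reporter units expressing chimeric RARg-GAL4 and GAL4-UAS-driven reporters; 24 h compound exposure. Reporter mRNA quantified by RT-PCR with fluorescent labelling and capillary electrophoresis; gain-of-signal fitted relative to DMSO baseline.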

[10] = target: human RAR-related Orphan Receptor beta (RORb), RORB (gene 6096) (UniProt Q92753); experiment: ATG_RORb_TRANS: Attagene TRANS-FACTORIAL HepG2 Assay for human RAR-related Orphan Receptor beta (RORb) (AID 2283010; active means hit-call score of the fitted dose curve at least 0.9, where 1 is the maximum)
Sequence of human RAR-related Orphan Receptor beta (RORb), RORB (gene 6096) (Q92753 whole entry, looked up, the tested form may be a part): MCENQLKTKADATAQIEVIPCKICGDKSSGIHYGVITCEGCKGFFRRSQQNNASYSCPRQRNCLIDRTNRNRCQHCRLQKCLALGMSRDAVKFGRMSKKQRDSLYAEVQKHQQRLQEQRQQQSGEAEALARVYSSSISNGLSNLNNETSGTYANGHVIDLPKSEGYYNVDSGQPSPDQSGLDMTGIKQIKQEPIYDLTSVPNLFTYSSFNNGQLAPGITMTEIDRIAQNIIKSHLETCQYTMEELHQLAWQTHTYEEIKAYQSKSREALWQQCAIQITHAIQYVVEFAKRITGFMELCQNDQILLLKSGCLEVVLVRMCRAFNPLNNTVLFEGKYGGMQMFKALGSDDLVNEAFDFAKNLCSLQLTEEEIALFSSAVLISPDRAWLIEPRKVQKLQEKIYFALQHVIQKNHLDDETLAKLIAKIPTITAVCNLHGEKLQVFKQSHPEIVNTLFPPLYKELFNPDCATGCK
Method in brief: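 HepG2 cells were transiently transfected with multiplexed GAL4-UAS reporter units expressing chimeric nuclear receptor–GAL4 proteins, then dosed for 24 h. Reporter mRNA was quantified by RT-PCR with fluorescent labelling and capillary electrophoresis; gain of signal was fitted relative to DMSO.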

[11] = target: human Thyroid Receptor alpha (THRa1), THRA (gene 7067) (UniProt P10827); experiment: ATG_THRa1_TRANS: Attagene TRANS-FACTORIAL HepG2 Assay for human Thyroid Receptor alpha (THRa1) (AID 2283014; active means hit-call score of the fitted dose curve at least 0.9, where 1 is the maximum)
Sequence of human Thyroid Receptor alpha (THRa1), THRA (gene 7067) (P10827 whole entry, looked up, the tested form may be a part): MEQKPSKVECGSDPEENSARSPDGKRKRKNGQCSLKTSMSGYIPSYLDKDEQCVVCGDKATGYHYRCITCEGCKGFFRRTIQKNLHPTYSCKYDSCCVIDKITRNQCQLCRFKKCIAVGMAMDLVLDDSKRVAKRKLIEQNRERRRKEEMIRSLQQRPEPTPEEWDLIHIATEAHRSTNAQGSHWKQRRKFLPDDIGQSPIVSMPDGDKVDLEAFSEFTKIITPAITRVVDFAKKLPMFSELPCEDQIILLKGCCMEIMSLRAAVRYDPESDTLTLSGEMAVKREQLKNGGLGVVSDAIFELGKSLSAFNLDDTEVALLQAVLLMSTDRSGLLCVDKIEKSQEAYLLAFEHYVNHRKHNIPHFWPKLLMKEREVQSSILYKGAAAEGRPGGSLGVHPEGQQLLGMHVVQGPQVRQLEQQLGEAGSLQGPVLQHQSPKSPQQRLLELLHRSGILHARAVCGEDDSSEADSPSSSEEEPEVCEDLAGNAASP
Method in brief: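 HepG2 cells transiently transfected with multiplexed GAL4-UAS reporter units for exogenous chimeric THRa1-Gal4; reporter mRNA measured 24 h after dosing by RT-PCR, 6-FAM labelling, HpaI digestion and capillary electrophoresis. Gain-of-signal fitted versus DMSO baseline.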

[12] = read-out: E-selectin (Homo sapiens) (UniProt P16581); experiment: BSK_3C_Eselectin: BioMAP Diversity Plus: 3C Assay for Eselectin Biomarker Activity (AID 2283015); details: primary human endothelial cells (HUVEC); actives raise or lower the signal
Method in brief: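 Primary human umbilical vein endothelial cells (3C system) were dosed with chemical and cell-surface E-selectin measured by ELISA 24 h later. Bidirectional curve fitting used DMSO as negative control and baseline.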

[13] = read-out: Interleukin-1 alpha (IL1a), IL1A (gene 3552); experiment: BSK_BE3C_IL1a: BioMAP Diversity Plus: BE3C Assay for Interleukin-1 alpha (IL1a) Biomarker Activity (AID 2283016); details: primary human bronchial epithelial cells; actives raise or lower the signal
Method in brief: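 Human primary bronchial epithelial cells (BE3C system) were dosed with compound and IL-1a measured by ELISA 24 h later. Activity was fitted bidirectionally against DMSO baseline; cytotoxicity was tracked in parallel cultures by SRB total-protein staining.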

[14] = read-out: Monocyte Chemoattractant Protein-1 (MCP1), CCL2 (gene 6347); experiment: BSK_3C_MCP1: BioMAP Diversity Plus: 3C Assay for Monocyte Chemoattractant Protein-1 (MCP1) Biomarker Activity (AID 2283017); details: primary human endothelial cells (HUVEC); actives raise or lower the signal
Method in brief: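 Primary human umbilical vein endothelial cells (3C system) were exposed to test chemical for 24 h, after which MCP-1 was quantified by ELISA. Activity was fitted bidirectionally against DMSO as negative control and baseline.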

[15] = read-out: Monocyte Chemoattractant Protein-1 (MCP1), CCL2 (gene 6347); experiment: BSK_4H_MCP1: BioMAP Diversity Plus: 4H Assay for Monocyte Chemoattractant Protein-1 (MCP1) Biomarker Activity (AID 2283018); details: primary human endothelial cells (HUVEC); actives raise or lower the signal
Method in brief: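 Human umbilical vein endothelial cells (4H system) dosed with chemical; MCP-1 measured by ELISA 24 h after dosing. Bidirectional curve fitting against DMSO negative control as baseline; parallel SRB total-protein staining tracks overt cytotoxicity.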

[16] = target: Retinoic acid receptor RXR-alpha (Homo sapiens) (UniProt P19793); experiment: ATG_RXRa_TRANS: Attagene TRANS-FACTORIAL HepG2 Assay for human Retinoid X Receptor alpha (RXRa) (AID 2283012; active means hit-call score of the fitted dose curve at least 0.9, where 1 is the maximum)
Sequence of Retinoic acid receptor RXR-alpha (Homo sapiens) (P19793 whole entry, looked up, the tested form may be a part): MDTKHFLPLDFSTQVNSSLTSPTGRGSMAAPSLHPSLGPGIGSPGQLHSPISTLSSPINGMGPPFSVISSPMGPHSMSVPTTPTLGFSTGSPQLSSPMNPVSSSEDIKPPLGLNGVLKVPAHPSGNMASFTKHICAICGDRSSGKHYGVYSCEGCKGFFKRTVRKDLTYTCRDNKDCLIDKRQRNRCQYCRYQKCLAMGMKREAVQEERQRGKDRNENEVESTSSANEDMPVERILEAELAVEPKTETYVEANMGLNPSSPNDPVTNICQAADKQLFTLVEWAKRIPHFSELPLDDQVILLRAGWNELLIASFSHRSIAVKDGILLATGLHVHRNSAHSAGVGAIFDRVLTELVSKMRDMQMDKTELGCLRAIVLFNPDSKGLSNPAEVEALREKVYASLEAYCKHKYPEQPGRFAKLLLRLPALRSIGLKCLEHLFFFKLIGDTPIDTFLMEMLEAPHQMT
Method in brief: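 HepG2 cells transiently transfected with multiplexed GAL4-UAS reporter units and chimeric NR-GAL4 fusions, dosed 24 h. Reporter mRNA measured by RT-PCR, FAM labelling, HpaI digestion and capillary electrophoresis; gain-of-signal fitted relative to DMSO baseline.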

[17] = target: human Retinoid X Receptor beta (RXRb), RXRB (gene 6257) (UniProt P28702); experiment: ATG_RXRb_TRANS: Attagene TRANS-FACTORIAL HepG2 Assay for human Retinoid X Receptor beta (RXRb) (AID 2283013; active means hit-call score of the fitted dose curve at least 0.9, where 1 is the maximum)
Sequence of human Retinoid X Receptor beta (RXRb), RXRB (gene 6257) (P28702 whole entry, looked up, the tested form may be a part): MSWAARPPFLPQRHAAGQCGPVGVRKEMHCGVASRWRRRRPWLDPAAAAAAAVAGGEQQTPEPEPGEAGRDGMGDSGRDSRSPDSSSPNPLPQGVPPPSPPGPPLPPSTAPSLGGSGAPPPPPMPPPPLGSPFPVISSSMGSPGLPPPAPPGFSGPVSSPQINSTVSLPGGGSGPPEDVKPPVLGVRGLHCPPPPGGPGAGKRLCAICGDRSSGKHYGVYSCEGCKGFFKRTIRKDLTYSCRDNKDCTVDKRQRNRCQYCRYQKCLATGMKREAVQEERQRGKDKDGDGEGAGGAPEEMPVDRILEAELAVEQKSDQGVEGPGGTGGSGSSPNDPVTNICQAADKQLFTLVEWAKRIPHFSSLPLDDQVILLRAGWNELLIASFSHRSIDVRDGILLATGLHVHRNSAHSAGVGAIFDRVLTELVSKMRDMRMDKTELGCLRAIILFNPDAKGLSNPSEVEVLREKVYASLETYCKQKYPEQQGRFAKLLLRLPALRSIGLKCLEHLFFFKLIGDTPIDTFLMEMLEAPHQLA
Method in brief: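 HepG2 cells transiently transfected with multiplexed reporter units driven by GAL4-UAS and exogenous chimeric NR-Gal4 proteins; treated 24 h. Reporter mRNA measured by RT-PCR, 6-FAM labelling and capillary electrophoresis; gain-of-signal fitted versus DMSO baseline.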

[18] = target: human Retinoic Acid Receptor beta (RARb), RARB (gene 5915) (UniProt P10826); experiment: ATG_RARb_TRANS: Attagene TRANS-FACTORIAL HepG2 Assay for human Retinoic Acid Receptor beta (AID 2283004; active means hit-call score of the fitted dose curve at least 0.9, where 1 is the maximum)
Method in brief: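 HepG2 cells transiently transfected with multiplexed GAL4-UAS reporter units expressing chimeric NR–Gal4 fusions; 24 h compound exposure. Reporter mRNA quantified by RT-PCR, 6-FAM labelling, HpaI digestion and capillary electrophoresis; gain-of-signal fitted against DMSO baseline.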

[19] = target: Retinoic acid receptor alpha (Homo sapiens) (UniProt P10276); experiment: ATG_RARa_TRANS: Attagene TRANS-FACTORIAL HepG2 Assay for human Retinoic Acid Receptor alpha (RARa) (AID 2283005; active means hit-call score of the fitted dose curve at least 0.9, where 1 is the maximum)
Sequence of Retinoic acid receptor alpha (Homo sapiens) (P10276 whole entry, looked up, the tested form may be a part): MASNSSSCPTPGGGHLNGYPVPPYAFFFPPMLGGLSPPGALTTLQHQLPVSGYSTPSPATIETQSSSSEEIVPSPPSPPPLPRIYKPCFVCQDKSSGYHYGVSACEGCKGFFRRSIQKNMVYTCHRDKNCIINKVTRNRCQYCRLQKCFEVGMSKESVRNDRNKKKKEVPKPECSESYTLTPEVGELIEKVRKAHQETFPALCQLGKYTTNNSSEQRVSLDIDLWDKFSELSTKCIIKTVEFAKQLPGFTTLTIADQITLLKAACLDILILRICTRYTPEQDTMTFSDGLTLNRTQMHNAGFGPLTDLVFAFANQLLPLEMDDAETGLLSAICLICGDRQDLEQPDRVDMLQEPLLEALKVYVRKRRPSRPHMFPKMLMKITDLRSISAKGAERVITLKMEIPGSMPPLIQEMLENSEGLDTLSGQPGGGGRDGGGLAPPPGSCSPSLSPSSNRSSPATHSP
Method in brief: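 Reporter transcripts, measured by RT-PCR with fluorescent labeling and capillary electrophoresis after 24 h dosing, reflect activity of an exogenous human RARa–GAL4 fusion in transiently transfected HepG2. Fitted for increase relative to DMSO.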

Measured: AC50

Sequence of E-selectin (Homo sapiens) (P16581 whole entry, looked up): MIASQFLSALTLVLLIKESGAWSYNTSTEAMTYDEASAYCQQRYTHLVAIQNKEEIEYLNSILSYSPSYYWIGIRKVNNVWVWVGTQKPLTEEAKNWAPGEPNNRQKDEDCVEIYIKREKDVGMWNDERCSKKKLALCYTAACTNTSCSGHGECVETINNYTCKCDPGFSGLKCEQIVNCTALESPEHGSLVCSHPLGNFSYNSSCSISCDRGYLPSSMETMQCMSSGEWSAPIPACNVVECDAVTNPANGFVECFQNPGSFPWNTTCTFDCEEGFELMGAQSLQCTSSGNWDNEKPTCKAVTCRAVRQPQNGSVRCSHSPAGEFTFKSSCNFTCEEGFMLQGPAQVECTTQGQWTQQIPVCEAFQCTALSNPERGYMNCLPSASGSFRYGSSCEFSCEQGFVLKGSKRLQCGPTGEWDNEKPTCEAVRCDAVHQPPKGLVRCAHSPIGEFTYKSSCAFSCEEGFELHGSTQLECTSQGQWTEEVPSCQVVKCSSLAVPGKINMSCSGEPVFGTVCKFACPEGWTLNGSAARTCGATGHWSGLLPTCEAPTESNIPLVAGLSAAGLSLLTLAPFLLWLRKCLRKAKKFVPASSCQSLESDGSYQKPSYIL

COP(=O)(OC)O/C(C)=C/C(=O)N(C)C
inactive: [1] | [2] | [3] | [4] | [5] | [6] | [7] | [8] | [9] | [10] | [11] | [12] | [13] | [14] | [15]

CCCCOCN(C(=O)CCl)c1c(CC)cccc1CC
active: [1] 31.2 µM | [2] 27.4 µM | [3] 36.1 µM | [5] 32.2 µM | [6] 28.2 µM | [7] 1.38 µM | [12] 19.3 µM | [13] 36.5 µM | [14] 30.2 µM | [15] 25.6 µM
inactive: [4] | [8] | [10] | [16] | [17] | [11]

CCOP(=S)(OCC)Oc1nc(Cl)n(C(C)C)n1
inactive: [1] | [2] | [3] | [5] | [18] | [19] | [6] | [7] | [10] | [17] | [11] | [12] | [13] | [14] | [15]
active: [8] 2.39 µM

OC(c1ccc(Cl)cc1)(c1ccc(Cl)cc1)C(Cl)(Cl)Cl
inactive: [19] | [7] | [8] | [16] | [17]
active: [1] 29.1 µM | [2] 14.1 µM | [3] 29.8 µM | [5] 29 µM | [6] 11.6 µM | [12] 13.8 µM | [13] 15.1 µM | [14] 29.3 µM | [15] 13.8 µM

Cc1c(COC(=O)[C@@H]2[C@H](/C=C(\Cl)C(F)(F)F)C2(C)C)cccc1-c1ccccc1
active: [6] 12.7 µM
inactive: [1] | [2] | [3] | [5] | [18] | [19] | [7] | [8] | [9] | [10] | [16] | [17] | [11] | [12] | [13] | [14] | [15]
